Screening data as filed in PubChem.
L3MBTL1 block: L3MBTL1 (human) inhibition; Q9Y468; AlphaScreen L3MBTL1–H3K9me1 peptide binding; Potency, µM (doses to about 57.1 µM), most hits filed as inhibitors; 0.66% of 230,000 active; further: nearly all actives have a fitted effect of over 60% in size
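Read-out is AlphaScreen signal from streptavidin donor and nickel chelate acceptor beads (10 ug/mL final each) bridging L3MBTL1 (50 nM) and biotinylated K9-monomethylated H3(1-15) peptide (75 nM), after 30 min compound exposure at room temperature.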
HP1b chromo inh: HP1-beta chromodomain-methylated histone interaction inhibition | P83916 | AlphaScreen HP1-beta / biotin-H3K9me3 peptide binding | Potency, µM (top dose mostly 114 µM), most hits filed as inhibitors | 0.56% of 390,000 active | AID 540317; further: nearly all actives have a fitted effect of over 70% in size
Target sequence (P83916 whole entry, looked up): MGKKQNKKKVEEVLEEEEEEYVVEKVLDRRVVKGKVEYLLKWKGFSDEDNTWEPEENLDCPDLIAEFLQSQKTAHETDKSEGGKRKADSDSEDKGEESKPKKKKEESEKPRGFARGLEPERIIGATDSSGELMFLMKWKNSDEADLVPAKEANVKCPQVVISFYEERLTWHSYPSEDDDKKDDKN
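HP1-beta protein (50 nM final) preincubated 30 min at room temperature with biotinylated H3(1-18)K9me3 peptide (50 nM) in PBS pH 7.4, 0.01% Tween-20, then compound added for 30 min. AlphaScreen streptavidin donor/nickel chelate acceptor beads (10 ug/mL final), 30 min dark, luminescence read.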
JMJD2A Tudor inh: JMJD2A Tudor domain (human) inhibition; Potency, µM (doses to about 114 µM), actives largely listed as inhibitors; AlphaScreen JMJD2A-Tudor / H3K4me3 peptide binding; 4.4% of 390,000 active; AID 504339; further: nearly all actives have a fitted effect of over 50% in size
G9a block: G9a (human) methyltransferase inhibition; Q96KQ7; G9a H3K9 monomethylation, AlphaScreen, 2 h; Potency, µM (top dose mostly 102 µM), hits mostly inhibitors; 8.8% of 350,000 active; AID 504332; further: nearly all actives have a fitted effect of over 75% in size
Target sequence (Q96KQ7 913-1193 limits assumed): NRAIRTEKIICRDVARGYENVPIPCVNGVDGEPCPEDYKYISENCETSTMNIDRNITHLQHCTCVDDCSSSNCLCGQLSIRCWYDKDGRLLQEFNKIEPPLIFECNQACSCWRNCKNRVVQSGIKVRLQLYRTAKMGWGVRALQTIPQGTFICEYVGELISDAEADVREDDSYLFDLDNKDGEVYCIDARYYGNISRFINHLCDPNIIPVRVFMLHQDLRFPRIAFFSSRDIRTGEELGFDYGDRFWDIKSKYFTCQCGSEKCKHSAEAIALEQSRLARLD
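AlphaScreen detection with an anti-monomethyl H3K9 antibody quantified product after a 2 h room-temperature reaction containing 500 nM biotinylated H3K9 peptide, 20 µM SAM and 20 nM enzyme, which had been preincubated 15 min with compound.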
BAZ2B block: inhibitors of human BAZ2B bromodomain. AlphaScreen BAZ2B-H3K14Ac peptide displacement. Potency, µM (top dose mostly 114 µM), usual class: inhibitors. 4.4% of 360,000 active; further: nearly all actives have a fitted effect of over 60% in size
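Complex of BAZ2B and biotin-H3K14Ac (50 nM apiece) forms over 30 min at RT, then faces library compounds up to 110 uM for another 30 min; AlphaScreen beads added, 20 min dark incubation, luminescence read.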
Hits are given with their value; i = inactive; ? = inconclusive; nt = no result shown; [ ] = another dose, or the depositor's remark. Most compounds without a hit are left out; they make up all but 11% or so of the library. The call rests on the fitted dose curve; in most records, active means well fitted inhibition curve with a large enough effect; inconclusive means small, poorly fitted or top-dose-only effect; inactive means no such curve, though single readings can be large or run the other way.

SMILES	L3MBTL1 block	HP1b chromo inh	JMJD2A Tudor inh	G9a block	BAZ2B block
COc1ccc(OCC(O)Cn2cnc(-c3ccc(Br)cc3)c2)cc1 (configuration not stated)	i	i	i	17.8µM	i
C#CCOCCOCCOCCNc1nc(N2CCN(C(=O)[C@H]([C@@H](C)O)n3cc(CCCCN)nn3)CC2)nc(N2CCN(C(=O)[C@H](C)n3cc(CCCN=C(N)N)nn3)CC2)n1	i	i	i	?	i
CC1CCC/C(=C\c2ccc(O)cc2)C1=O (configuration not stated)	nt	i	i	nt	nt
O=C(CCC1CCCC1)N1CCC(N2CCN(c3ccccc3)CC2)CC1	nt	?	1.4µM	?	32µM
O=C(NCCCN1CCCC1)c1ccc(Cn2c(=S)[nH]c3ccc(Br)cc3c2=O)cc1	i	nt	nt	22.4µM	i
CC(C)C[C@@H](CNCC(=O)[C@H](C)NC(=O)c1[nH]cnc1C(=O)N[C@@H](C)CN)NC(=O)c1nc[nH]c1C(=O)N[C@@H](Cc1ccccc1)C(=O)O	nt	i	79µM	nt	nt
Cc1ccc(O)c(N=Cc2cc(Cc3ccccc3)cc([N+](=O)[O-])c2O)c1	i	?	40µM	?	10µM
COc1ccc(C2CC(O)(C(C)(C)O)NO2)cc1 (configuration not stated)	i	i	i	?	i
O=S(=O)(NCc1ccccc1)c1ccc(NC(=S)NCc2ccco2)cc1	i	i	?	50µM	?
COc1ccc2cc3c(N)nn(C(=O)c4ccc(F)cc4)c3nc2c1	nt	i	i	nt	i
Cc1nc2sc(C(N)=O)c(N)c2c(-c2ccc(Br)cc2)c1C(=O)Nc1ccc(Cl)cc1	nt	i	i	i	i
COc1ccc(C(C(=O)NC2CCCC2)N(C(=O)c2snc(C(N)=O)c2N)c2cccc(O)c2)cc1 (configuration not stated)	nt	i	?	70.8µM	?
COC(=O)Cc1n[nH]c(=S)[nH]c1=O	i	i	79µM	i	i
CC(C)(C)CC(=O)Nc1nnc2n1CCS2	nt	i	i	i	i
CN1CCCN(S(=O)(=O)c2cccc(Cl)c2Cl)CC1	i	i	i	45µM	i
O=C(Nc1cccs1)Nc1cc(C(F)(F)F)ccc1Cl	nt	i	i	i	i
COc1ccc(Cn2c(SCc3ccc(C(=O)NC(C)C)cc3)nc3cccnc32)cc1	nt	i	i	i	i
CCc1ccc(NC(=O)Cn2ccn(-c3ccc(C)c(C)c3)c(=O)c2=O)cc1	nt	i	i	i	i
COc1cc(C2Nc3ccc4ncccc4c3C3=C2C(=O)CCC3)ccc1O (configuration not stated)	i	i	?	50µM	i
CCOC(=O)c1cc(S(=O)(=O)Nc2ccccc2OCC)[nH]n1	nt	i	50µM	8.9µM	50µM
Cc1ccc2c(Cl)cc(Cl)c(O)c2n1	nt	i	i	nt	nt
Nc1ccc(C(=O)Nc2ccccc2C(=O)O)cc1	nt	i	i	40µM	i
S=c1[nH]nc(-c2cccc(Cl)c2)n1/N=C/c1ccc(-c2ccccc2Br)o1	i	i	i	?	i
COc1ccc(CN2CCCCC2c2cccnc2)c(OC)c1C (configuration not stated)	i	i	i	79.4µM	?
Cc1ccc2oc(C(=O)Nc3ccc(S(=O)(=O)Nc4nc(C)cc(C)n4)cc3)cc(=O)c2c1	nt	i	i	?	i
SMILES	L3MBTL1 block	HP1b chromo inh	JMJD2A Tudor inh	G9a block	BAZ2B block
CS(=O)(=O)N1CCCc2cc(C(=O)Nc3cccc(C(F)(F)F)c3)ccc21	nt	i	i	i	i
CC(C)c1ccc(NC(=O)CCn2c(=O)c3cccn3c3ccccc32)cc1	nt	i	i	i	i
Cc1onc(-c2c(Cl)cccc2Cl)c1C(=O)NNc1ccccc1	i	i	79µM	nt	?
CN(C)S(=O)(=O)c1ccc(/C(O)=C2/C(=O)C(=O)N(CCCN3CCOCC3)C2c2ccncc2)cc1 (configuration not stated)	nt	i	i	nt	nt
Cc1ccn2c(-c3n[nH]c(=S)n3Cc3ccccc3)c(C)nc2c1	i	?	3.5µM	7.1µM	i
O=C(CCn1cnc(-c2ccccc2)c1-c1ccccc1)N/N=C/c1ccccc1O	i	?	25µM	45µM	?
CC1=C/C(=C(/c2cc(C)c(O)c(Br)c2)c2ccccc2S(=O)(=O)O)C=C(Br)C1=O	nt	32µM	?	i[2.33 µM]	18µM
Cc1ccc(C(=O)C2=C(O)C(=O)N(c3ncccn3)C2c2cccc(Cl)c2)o1 (configuration not stated)	i	nt	nt	10µM	?
COC(=O)c1ccccc1NC(=O)C1=CC(c2ccc(C)cc2)=NS(=O)(=O)N1C	nt	i	?	13µM	?
COc1ccccc1NS(=O)(=O)c1ccc(C(=O)OCC(=O)NCc2ccco2)cc1	?	i	i	50µM	50µM
C=CCn1c(COc2cccc3cccnc23)nnc1SCC(=O)O	i[11.4 µM]	i	i	i	i
COc1ccc(C2CC(=O)c3cc(-c4nc(-c5cccc([N+](=O)[O-])c5)cs4)c(=O)n(-c4ccc(OC)cc4)c3C2)cc1 (configuration not stated)	nt	i	i	i	i
CN(Cc1ccccc1)S(=O)(=O)c1ccc(NC(=S)NC(=O)C(C)(C)C)cc1	i	i	i	3.2µM	i
CC1=NOC(=O)/C1=C/c1ccc(O)c(Br)c1	nt	i	i	45µM	56µM
O=C(Cn1ncc2c([nH]c3ccccc32)c1=O)NCc1cccc(Cl)c1	nt	i	i	i	i
Cc1nnc(NC(=O)CSc2nc(N)c(NC(=O)c3cccs3)c(=O)[nH]2)s1	nt	i	i	?	i
Cc1nnc(SCC(=O)Nc2ccc(N(C)C)cc2)[nH]c1=O	nt	i	i	?	?
O=C(NC(C(=O)N/N=C/c1cccc2ccccc12)c1n[nH]c(=O)c2ccccc12)c1ccccc1 (configuration not stated)	i	i	i	i	i
O=C(c1ccc(F)cc1)N1CCN(Cc2ccccc2Br)CC1	i	?	25.1µM	10µM	?
CCCCC(CCC(=O)O)(C(=O)OCC)c1csc(Nc2ccccc2)n1 (configuration not stated)	i	i	i	i	i
CN(C)C(CNc1ccc(S(C)(=O)=O)cc1[N+](=O)[O-])c1ccccc1 (configuration not stated)	nt	i	i	i	?
Oc1ccc2ccccc2c1CNc1ccc(Br)cc1	nt	i	?	5µM	40µM
COc1ccc(N(CC(=O)NCc2ccc3c(c2)OCO3)S(=O)(=O)c2c(C)nn(C)c2C)cc1	nt	i	i	79µM	i
COc1ccccc1-n1nnnc1SCC(=O)NC1CC1	i	i	i	i	i
CCc1ccccc1NC(=O)Nc1cc(C(=O)NCc2ccc(OC)cc2)ccc1N1CCCC1	nt	i	i	i	i
CC(=O)c1cccc(NC(=O)CCS(=O)(=O)c2ccc3c(c2)n(C)c(=O)c(=O)n3C)c1	nt	i	i	i	i
Cc1ccc2c(=O)cc(C(=O)Nc3nc4ccc(Cl)cc4s3)oc2c1	nt	i	i	i	i
Oc1ccc(/C=N/N(Cc2ccccc2)c2ccccc2)c(O)c1O	nt	?	56µM	28µM	28µM
CN(N)C(=S)Nc1ccc(F)cc1	i	i	i	50.1µM	i
